6 compounds from PubChem BioAssay (NCATS) can be followed below.

Unmarked numbers belong to inactive results. Results filed as inconclusive are left out. Active and inactive are the calls of the source. Unless noted, the call rests on the fitted dose curve; in most records, active means well fitted curve in the direction sought with a large enough effect; inconclusive means small, poorly fitted or top-dose-only effect, or another doubt; inactive means no such curve, though single readings can be large; an effect the other way counts as inactive or inconclusive.

The nature of assay [1]: AP1 Signaling Pathway (AID 357; active means well fitted curve in either direction with a large enough effect, not every such curve was filed as active;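 further: ME-180 reporter cells stimulated with EGF at its EC50 level; on the % scale 0 is the no-effect control and ±100 the full control effect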). The conditions noted are these: ME-180 AP-1-bla reporter, EGF-induced, beta-lactamase ratio, 5 h; at 7.69 µM (top of the series) unless noted. Put shortly:
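Titration-series screen for positive or negative modulators of EC50 EGF-induced signaling in ME-180 cells carrying an AP-1-driven beta-lactamase reporter. After 5 hours at 37 degrees Celsius, CCF4 460nm/530nm emission ratio gave %Activity; AC50 values derived.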

The target of assay [2] is Cytochrome P450 1A2 (Homo sapiens) (UniProt P05177). The experiment in a line: p450-cyp1a2 (AID 410; calls by dose curve; further: potency means the concentration at half of the fitted maximal effect;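 on activity change, negative = inhibition: -100% = full effect of reference inhibitor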). The conditions noted are these: recombinant CYP1A2, luciferin-ME demethylation, luminescence; series mostly up to 11.4 µM. Put shortly: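 20nM CYP1A2, 100uM Luciferin-ME (=Km), 100mM KPO4; cpd 10 min RT; +NADPH regen, 60 min RT; stop/detect 20 min; luminescence. Normalized to furafylline 57 uM = full inhibition.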
Sequence of Cytochrome P450 1A2 (Homo sapiens) (P05177 whole entry, looked up): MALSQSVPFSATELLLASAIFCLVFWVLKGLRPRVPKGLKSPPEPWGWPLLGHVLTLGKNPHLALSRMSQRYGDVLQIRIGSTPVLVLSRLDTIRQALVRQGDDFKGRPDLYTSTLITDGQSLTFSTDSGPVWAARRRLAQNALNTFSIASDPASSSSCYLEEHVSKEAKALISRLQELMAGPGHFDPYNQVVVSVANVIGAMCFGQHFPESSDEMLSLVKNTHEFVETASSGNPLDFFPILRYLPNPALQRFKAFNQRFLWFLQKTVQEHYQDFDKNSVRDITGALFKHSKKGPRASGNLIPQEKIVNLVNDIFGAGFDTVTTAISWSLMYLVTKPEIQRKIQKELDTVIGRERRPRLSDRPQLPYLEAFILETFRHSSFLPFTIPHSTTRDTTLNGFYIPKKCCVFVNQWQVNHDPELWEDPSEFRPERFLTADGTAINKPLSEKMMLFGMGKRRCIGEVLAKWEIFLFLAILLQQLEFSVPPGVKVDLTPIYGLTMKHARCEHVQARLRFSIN

A short description of assay [3]: NFAT Signaling Pathway (AID 444; active means well fitted curve in either direction with a large enough effect, not every such curve was filed as active;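 further: carbachol stimulus at about its EC50 of 1 µM final; on the % scale 0 is the no-effect control and ±100 the full control effect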). The settings on record: Jurkat NFAT-bla M1, carbachol, beta-lactamase ratio, 5 h; at 7.69 µM (top of the series) unless noted. In outline:
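Read-out: CCF4 FRET ratio (460 nm/530 nm) after 1 h RT dye loading, used for %activity and AC50 from titration series. Cells: Jurkat NFAT-β-lactamase/M1 line, treated with compound plus 1 uM carbachol for 5 h, 37 °C.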

A short description of assay [4]: Stat Signaling Pathway (AID 446; active means well fitted curve in either direction with a large enough effect, not every such curve was filed as active;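 further: ME-180 cervical cancer cells given 40 pM IL-6 alongside compound; SIE-controlled beta-lactamase reporter measured as 460/530 nm FRET emission ratio; on the % scale 0 is the no-effect control and ±100 the full control effect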). The settings on record: ME-180 (cervical carcinoma) SIE beta-lactamase reporter, IL-6 stimulated, 5 h; at 7.69 µM (top of the series) unless noted. Put shortly: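 FRET read-out (405 nm excitation, 460/530 nm emission) of a beta-lactamase reporter under a STAT-inducible element in ME-180 cervical carcinoma cells. Cells with compound receive 40 pM IL-6 for 5 h. Values are normalised to AC90 stimulation and AC90 JAK-inhibitor controls.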

Assay [5] addresses Glucocorticoid receptor (Homo sapiens) (UniProt P04150). Nature of the assay: GR-GFP Redistribution (AID 450;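 active means compounds whose dose series gives a full or clear partial fitted curve of increased nuclear translocation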; further: potency means the concentration at half of the fitted maximal effect). The conditions noted are these: U2OS GR-GFP nuclear translocation, laser cytometry, 2 h.
The target is the same in assay [6]. Nature of the assay: GR-EFC Redistribution (AID 451; calls by dose curve; further: potency means the concentration at half of the fitted maximal effect). The conditions noted are these: CHO-K1 GR-EFC translocation, beta-gal luminescence, 2 h. Put shortly:
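Translocation of GR-ED fusion to nuclear EA restores b-gal, read by luminescence after 1 h room-temperature detection. Engineered CHO-K1 biosensor cells, 1,000/well, exposed 2 h at 37 C to titrations up to 46 uM final.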

Assay [7] concerns the target Muscarinic acetylcholine receptor M1 (Rattus norvegicus) (UniProt P08482). Nature of the assay: qHTS Assay for Antagonists of Acetylcholine Muscarinic M1 Receptor: Measurement of IP-One Response (AID 944). Further: nearly all actives have a fitted effect of over 75% in size. The settings on record: CHO-M1 cells, IP-One HTRF, antagonist mode; series mostly up to 46.1 µM. Put shortly: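 Read-out: HTRF competition between d2-IP1 and Eu-cryptate anti-IP1 antibody, emission 620 and 665 nm. Stimulus was carbachol, EC80 (200 nM), for 30 min in M1-CHO cells (rat receptor), after 10 min compound pre-treatment.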

The target in assay [8] is Pyruvate kinase (Leishmania mexicana) (UniProt Q27686). Nature of the assay: qHTS Validation Assay for Inhibitors of Leishmania Mexicana Pyruvate Kinase (AID 945).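 Further: 0% = DMSO only neutral control wells.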 The conditions noted are these: purified L. mexicana pyruvate kinase, enzyme activity, E451W mutant enzyme; series mostly up to 57.5 µM. In outline:
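Compounds are tested as eight-point concentration series. Reactions contain 0.2 nM LmPYK E451W, 0.5 mM PEP, 0.1 mM ADP, 7 mM MgCl2 and 50 mM KCl at pH 7.2, run 1 h at room temperature, then read by PKLight luminescence.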
(In general: Quantitative high-throughput screening tests each substance at several concentrations.)

Assay [9] deals with Pyruvate kinase PKM (Homo sapiens) (UniProt P14618). Nature of the assay: qHTS Assay for Activators of Human Muscle Pyruvate Kinase (AID 954; active means well fitted curve in the direction sought with a large enough effect, not every such curve was filed as active;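 further: 0% = uninhibited enzyme and -100% = no enzyme or full thiadiazolimine inhibition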). The conditions noted are these: purified human muscle pyruvate kinase, luciferase-coupled luminescence, 1 h; series mostly up to 57.5 µM. Put shortly: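 ATP production by PKM2 detected via luciferase luminescence after 1 h room-temperature reaction (0.1 nM enzyme, PEP at Km 0.5 mM, ADP 0.1 mM, pH 7.2 imidazole buffer). Inhibition scaled to no-enzyme control; activation referenced to 0.3 nM enzyme wells.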
Sequence of Pyruvate kinase PKM (Homo sapiens) (P14618 whole entry, looked up): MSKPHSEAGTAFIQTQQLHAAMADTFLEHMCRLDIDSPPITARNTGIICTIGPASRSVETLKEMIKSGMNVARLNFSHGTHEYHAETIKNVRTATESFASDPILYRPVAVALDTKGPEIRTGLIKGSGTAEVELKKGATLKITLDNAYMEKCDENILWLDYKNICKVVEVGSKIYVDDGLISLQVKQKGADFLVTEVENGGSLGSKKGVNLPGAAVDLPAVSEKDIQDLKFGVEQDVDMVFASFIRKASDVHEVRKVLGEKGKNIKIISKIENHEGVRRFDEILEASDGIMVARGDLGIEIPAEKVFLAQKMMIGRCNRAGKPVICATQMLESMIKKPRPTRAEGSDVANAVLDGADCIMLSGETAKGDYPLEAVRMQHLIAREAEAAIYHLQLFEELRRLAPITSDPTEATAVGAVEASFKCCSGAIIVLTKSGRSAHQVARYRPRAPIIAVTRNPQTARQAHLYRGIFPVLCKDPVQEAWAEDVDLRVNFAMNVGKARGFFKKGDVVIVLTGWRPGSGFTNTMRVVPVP

The target of assay [10] is Alpha-galactosidase A (Homo sapiens) (UniProt P06280). Nature of the assay: Counterscreen for Glucocerebrosidase Inhibitors: qHTS Assay for Human alpha-Galactosidase at pH 4.5 (AID 992). Further: 0% is about no effect. The conditions noted are these: purified enzyme, fluorogenic substrate; series mostly up to 76.9 µM. Put shortly: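 Fluorogenic 1536-well qHTS at pH 4.5 (citrate, Tween-20): 2 nM enzyme, 80 uM 4-MU-alpha-galactoside, 20 min room temperature, NaOH/glycine stop. Titration 0.7 nM to 77 uM, data normalized to no-enzyme and full-activity controls, Hill-fitted AC50.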
Sequence of Alpha-galactosidase A (Homo sapiens) (P06280 whole entry, looked up): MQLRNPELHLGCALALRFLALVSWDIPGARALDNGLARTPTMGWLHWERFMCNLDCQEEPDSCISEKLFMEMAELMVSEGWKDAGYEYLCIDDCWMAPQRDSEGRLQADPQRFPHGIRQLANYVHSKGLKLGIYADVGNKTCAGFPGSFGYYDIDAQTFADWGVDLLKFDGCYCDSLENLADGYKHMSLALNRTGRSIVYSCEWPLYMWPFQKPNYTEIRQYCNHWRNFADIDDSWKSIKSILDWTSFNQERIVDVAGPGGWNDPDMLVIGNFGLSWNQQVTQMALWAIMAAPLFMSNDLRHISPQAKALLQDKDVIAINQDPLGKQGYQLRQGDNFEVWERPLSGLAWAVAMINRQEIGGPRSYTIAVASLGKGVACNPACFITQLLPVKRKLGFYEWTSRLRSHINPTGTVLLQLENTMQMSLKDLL
For orientation: The purpose of a counterscreen is to sort out artefacts and off-target activity.

In assay [11] the target is 3',5'-cyclic-AMP phosphodiesterase 4B (Homo sapiens) (UniProt Q07343). Nature of the assay: qHTS Assay for Inhibitors of PDE-IV (AID 607; active means well fitted activation curve with a large enough effect in the main read-out, with a control signal flat, not every such curve was filed as active; further: % of control where 0% means no effect). The settings on record: HEK293 ACTOne CNG channel cells, membrane potential fluorescence; series mostly up to 22.9 µM. In outline:
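Cell-based read-out of cAMP via a modified cyclic nucleotide-gated channel and membrane potential dye (535/590 nm) in HEK293 cells expressing PDE4 endogenously. Compounds tested up to 22.9 uM final; 100 uM RO 20-1724 reference.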

The target in assay [12] is Cytochrome P450 2C9 (Homo sapiens) (UniProt P11712). Nature of the assay: qHTS Assay for Inhibitors and Substrates of Cytochrome P450 2C9 (AID 883). Further: potency means the concentration at half of the fitted maximal effect; nearly all actives have a fitted effect of over 60% in size. The conditions noted are these: recombinant CYP2C9, luciferin-H luminescence, 60 min; series mostly up to 11.4 µM. In outline: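 Turnover of Luciferin-H (100uM, KM) by 10nM human CYP2C9 was measured over 60 min at 37C with NADPH regeneration; inhibitors and some substrates reduce luminescence. Data normalized to sulphaphenazole 57uM.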

Assay [13] concerns the target Cytochrome P450 3A4 (Homo sapiens) (UniProt P08684). Nature of the assay: qHTS Assay for Activators of Cytochrome P450 3A4 (AID 885). Further: nearly all actives have a fitted effect of over 65% in size. The settings on record: recombinant CYP3A4, Luciferin-PPXE luminescence, 60 min; series mostly up to 11.4 µM. Put shortly: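 Luminescent readout of luciferin formed from 25 uM Luciferin-PPXE (KM level) by 20 nM CYP3A4 in 200 mM KPO4, with 60 min NADPH-driven reaction at room temperature after 10 min compound exposure. Ketoconazole (57 uM) defined 100% inhibition.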

Assay [14] concerns the target alpha-glucosidase (Oryza sativa, rice) (UniProt Q653V4). Nature of the assay: Counterscreen for Glucocerebrosidase Inhibitors: qHTS Assay for Rice alpha-Glucosidase at pH 5.0 (AID 997).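 Further: 0% = full activity with enzyme and -100% = basal without enzyme.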 The conditions noted are these: rice alpha-glucosidase enzyme activity; series mostly up to 76.9 µM. In outline: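 Endpoint fluorogenic assay at pH 5.0: compounds (0.7 nM to 77 uM) titrated against 4 nM rice enzyme and 400 uM 4-MU-alpha-glucoside for 20 min at room temperature; NaOH/glycine stop, read ex 365/em 440 nm, Hill-fitted AC50.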

Assay [15] addresses Mitogen-activated protein kinase 10 (Mus musculus) (UniProt Q61831). Nature of the assay: JNK3 AlphaScreen Assay (AID 530; active means well fitted curve in either direction with a large enough effect, not every such curve was filed as active;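 further: kinase came from lysate of stimulated human HepG2 cells; signal reports phosphorylation of biotinylated GST-cJun 1-79 at Ser73 with 10 µM ATP; on the % scale 0 is the no-effect control and ±100 the full control effect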). The conditions noted are these: JNK3 lysate, c-Jun phosphorylation; series mostly up to 11.4 µM. In outline:
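Kinase buffer: 20 mM Tris-HCl pH 7.6, 10 mM MgCl2, 1 mM DTT, 0.1 mM Na3VO4, 0.01% Tween-20; ATP 10 uM. Substrate biotin-GST-cJun(1-79), enzyme from activated HepG2 lysates. Detection by Ser73 phospho-antibody AlphaScreen.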
(Alpha assays give light when donor and acceptor beads are brought close together.)

Assay [16] addresses Guanine nucleotide-binding protein G(i) subunit alpha-1 (Homo sapiens) (UniProt P63096). The experiment in a line: qHTS Assay for Inhibitors of RGS12 GoLoco Motif Activity (Green Fluorophore) (AID 879).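 Further: 0% = labeled peptide with Gαi1 and full inhibition = labeled peptide alone without protein; negative values mean loss of peptide binding seen as reduced polarization.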 The settings on record: Galphai1/FITC-RGS12 GoLoco peptide, fluorescence polarization; series mostly up to 57.1 µM. In outline: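 A drop in FITC polarization marked displacement of the FITC-tagged RGS12 GoLoco peptide (10 nM) from Gαi1 (50 nM). Compounds were incubated 10 min at room temperature in Tris pH 7.5 buffer containing 150 mM NaCl, 0.1 mM GDP and 0.05% NP40; unlabeled peptide titration served as control.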

A short description of assay [17]: qHTS Assay for Identification of Small Molecule Antagonists for NFkB Signaling Pathway (AID 895; active means well fitted inhibition curve with a large enough effect in the signal ratio, with a control signal flat, not every such curve was filed as active; the % refers to the signal ratio; further: on the % scale 0 is the no-effect control and ±100 the full control effect). The settings on record: NFkB beta-lactamase reporter cells, FRET ratio 460/530, stimulated with 10 pM TNF alpha; series mostly up to 38.3 µM. Put shortly: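 Beta-lactamase reporter read-out (460 and 530 nm emission ratio, 405 nm excitation, 2 hrs substrate loading RT) after 5 hr stimulation with 10 pM TNF alpha in compound-treated NFkB-bla ME-180 cells in low-serum medium.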

The nature of assay [18]: qHTS Assay for Identification of Small Molecule Agonists for Thrombopoietin (TPO) Signaling Pathway (AID 917). Further: on the % scale 0 is the no-effect control and ±100 the full control effect. The conditions noted are these: TPO signaling pathway reporter cells, agonist qHTS, stimulated with TPO at its EC50; series mostly up to 38.5 µM. In outline:
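Ba/F3 (mouse) + hTPO receptor + GpIIb-promoter luciferase; IL-3 withdrawn overnight; compound + 26 pM TPO (EC50), 24 hrs, 37 C, 5% CO2; Steadylite luminescence, 10 min RT.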

Sequence of Guanine nucleotide-binding protein G(i) subunit alpha-1 (Homo sapiens) (P63096 whole entry, looked up): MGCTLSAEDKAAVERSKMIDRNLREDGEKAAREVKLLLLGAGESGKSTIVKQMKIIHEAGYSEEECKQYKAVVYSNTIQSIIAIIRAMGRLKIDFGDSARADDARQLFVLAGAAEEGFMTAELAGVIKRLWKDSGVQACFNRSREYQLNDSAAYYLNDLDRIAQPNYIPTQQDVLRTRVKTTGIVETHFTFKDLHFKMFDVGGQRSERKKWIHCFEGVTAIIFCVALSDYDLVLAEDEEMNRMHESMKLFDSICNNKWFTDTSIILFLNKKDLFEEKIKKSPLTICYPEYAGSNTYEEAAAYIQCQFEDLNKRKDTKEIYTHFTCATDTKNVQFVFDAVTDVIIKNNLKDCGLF
Sequence of 3',5'-cyclic-AMP phosphodiesterase 4B (Homo sapiens) (Q07343 whole entry, looked up): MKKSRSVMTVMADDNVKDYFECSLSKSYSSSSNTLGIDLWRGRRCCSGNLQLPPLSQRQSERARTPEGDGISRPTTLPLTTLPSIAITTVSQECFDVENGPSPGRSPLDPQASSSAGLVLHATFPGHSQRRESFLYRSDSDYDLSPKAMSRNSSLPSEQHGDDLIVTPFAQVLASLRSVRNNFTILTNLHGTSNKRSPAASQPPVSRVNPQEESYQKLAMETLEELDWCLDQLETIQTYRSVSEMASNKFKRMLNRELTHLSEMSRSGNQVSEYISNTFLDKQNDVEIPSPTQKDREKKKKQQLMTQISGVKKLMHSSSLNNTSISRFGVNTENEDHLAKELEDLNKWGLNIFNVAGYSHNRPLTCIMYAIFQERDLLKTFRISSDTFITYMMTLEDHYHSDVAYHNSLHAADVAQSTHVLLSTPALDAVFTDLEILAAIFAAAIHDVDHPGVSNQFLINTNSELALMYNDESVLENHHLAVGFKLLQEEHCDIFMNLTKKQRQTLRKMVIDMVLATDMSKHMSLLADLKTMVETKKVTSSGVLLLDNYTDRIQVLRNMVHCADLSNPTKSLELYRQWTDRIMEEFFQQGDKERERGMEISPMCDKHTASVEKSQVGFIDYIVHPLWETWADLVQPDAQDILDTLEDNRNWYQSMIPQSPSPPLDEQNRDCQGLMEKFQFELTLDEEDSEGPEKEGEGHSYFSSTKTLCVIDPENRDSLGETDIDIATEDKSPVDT
Sequence of Glucocorticoid receptor (Homo sapiens) (P04150 whole entry, looked up): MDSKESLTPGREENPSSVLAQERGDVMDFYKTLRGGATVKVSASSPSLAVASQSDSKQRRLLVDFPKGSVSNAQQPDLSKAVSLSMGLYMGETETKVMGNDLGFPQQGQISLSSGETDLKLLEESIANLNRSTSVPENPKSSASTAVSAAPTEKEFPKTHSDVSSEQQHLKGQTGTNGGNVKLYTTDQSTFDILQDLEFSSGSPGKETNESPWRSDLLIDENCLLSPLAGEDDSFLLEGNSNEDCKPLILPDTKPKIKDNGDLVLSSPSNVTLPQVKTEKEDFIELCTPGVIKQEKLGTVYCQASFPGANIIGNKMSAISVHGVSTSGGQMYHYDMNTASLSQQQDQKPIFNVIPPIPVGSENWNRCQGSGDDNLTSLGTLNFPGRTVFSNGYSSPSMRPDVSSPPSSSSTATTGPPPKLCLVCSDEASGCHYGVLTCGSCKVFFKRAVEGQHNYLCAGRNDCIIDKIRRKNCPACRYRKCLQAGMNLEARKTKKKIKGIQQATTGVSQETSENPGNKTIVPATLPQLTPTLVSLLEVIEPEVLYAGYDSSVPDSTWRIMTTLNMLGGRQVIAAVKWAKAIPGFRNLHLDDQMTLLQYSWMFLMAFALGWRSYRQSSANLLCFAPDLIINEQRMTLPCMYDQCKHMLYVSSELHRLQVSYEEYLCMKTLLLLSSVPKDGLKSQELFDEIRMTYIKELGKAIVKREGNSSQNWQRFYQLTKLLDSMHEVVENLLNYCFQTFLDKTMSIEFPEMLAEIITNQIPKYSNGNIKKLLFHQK
Sequence of Pyruvate kinase (Leishmania mexicana) (Q27686 2-499 E452W): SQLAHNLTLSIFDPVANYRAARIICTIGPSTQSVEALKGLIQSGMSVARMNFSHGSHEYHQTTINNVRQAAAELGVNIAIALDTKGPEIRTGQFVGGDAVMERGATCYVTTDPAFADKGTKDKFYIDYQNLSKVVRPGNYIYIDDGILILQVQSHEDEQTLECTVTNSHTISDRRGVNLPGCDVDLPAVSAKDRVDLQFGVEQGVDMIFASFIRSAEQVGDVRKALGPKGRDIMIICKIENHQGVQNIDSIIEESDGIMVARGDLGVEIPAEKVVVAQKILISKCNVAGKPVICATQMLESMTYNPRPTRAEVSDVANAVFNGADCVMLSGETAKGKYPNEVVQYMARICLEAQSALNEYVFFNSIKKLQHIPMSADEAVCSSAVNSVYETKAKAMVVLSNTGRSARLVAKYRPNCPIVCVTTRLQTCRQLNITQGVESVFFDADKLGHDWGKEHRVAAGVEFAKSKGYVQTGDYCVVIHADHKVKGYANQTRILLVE
Sequence of Muscarinic acetylcholine receptor M1 (Rattus norvegicus) (P08482 whole entry, looked up): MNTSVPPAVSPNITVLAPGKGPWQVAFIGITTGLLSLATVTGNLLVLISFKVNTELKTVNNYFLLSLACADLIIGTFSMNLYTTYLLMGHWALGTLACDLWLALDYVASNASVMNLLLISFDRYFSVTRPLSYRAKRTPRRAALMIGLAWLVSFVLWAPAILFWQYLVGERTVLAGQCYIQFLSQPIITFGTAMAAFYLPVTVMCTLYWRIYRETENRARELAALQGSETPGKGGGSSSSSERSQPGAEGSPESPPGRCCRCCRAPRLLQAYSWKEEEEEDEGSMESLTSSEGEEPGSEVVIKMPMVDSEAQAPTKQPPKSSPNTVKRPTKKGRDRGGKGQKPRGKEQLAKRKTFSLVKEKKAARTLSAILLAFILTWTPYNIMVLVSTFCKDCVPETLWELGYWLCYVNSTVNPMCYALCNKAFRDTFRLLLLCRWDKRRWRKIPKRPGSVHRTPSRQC
Sequence of Cytochrome P450 3A4 (Homo sapiens) (P08684 whole entry, looked up): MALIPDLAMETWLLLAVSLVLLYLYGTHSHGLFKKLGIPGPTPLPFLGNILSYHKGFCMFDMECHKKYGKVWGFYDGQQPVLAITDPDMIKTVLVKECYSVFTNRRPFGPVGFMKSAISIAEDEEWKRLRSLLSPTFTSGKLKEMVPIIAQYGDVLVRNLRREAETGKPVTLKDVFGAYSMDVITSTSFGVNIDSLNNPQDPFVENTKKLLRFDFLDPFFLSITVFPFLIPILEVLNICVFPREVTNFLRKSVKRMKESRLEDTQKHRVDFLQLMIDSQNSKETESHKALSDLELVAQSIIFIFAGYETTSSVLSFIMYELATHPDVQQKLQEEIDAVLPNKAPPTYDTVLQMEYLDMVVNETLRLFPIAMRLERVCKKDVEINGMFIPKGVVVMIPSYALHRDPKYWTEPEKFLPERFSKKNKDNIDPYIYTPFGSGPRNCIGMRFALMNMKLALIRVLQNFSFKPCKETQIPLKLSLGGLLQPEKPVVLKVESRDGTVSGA

On to `CC[C@@H]1CN2CCc3cc(OC)c(OC)cc3[C@H]2C[C@@H]1C[C@@H]1NCCc2cc(OC)c(OC)cc21`, for which the activity change, negative = inhibition in assay [1] was -110% [at 38 µM] (active); in [3], -112% [at 38 µM] (active). For the same compound, the Potency entry in [2] and in assay [7] was “inactive” each time. For the same compound, the activity, negative = inhibition in assay [4] was -52.6% [at 38 µM] (active). The Potency in [5] and in assay [6] was above 46 µM in each case. Also, the compound was classed as inactive in assay [8], in [9] and in assay [10].

With `Nc1c(S(=O)(=O)O)cc(Nc2cccc(S(N)(=O)=O)c2)c2c1C(=O)c1ccccc1C2=O`, the activity change, negative = inhibition was 26% in assay [1] and -26.6% in assay [3]. Further, the Potency is 3.98 µM (active) in [2], above 46 µM in assay [5], above 9.22 µM in [6] and 3.16 µM (active) in assay [12]. Moreover, the activity, negative = inhibition in assay [4] is 2.62%. The Potency result in assay [11] and in assay [13] was “inactive” each time.

With `C[C@@]12C=CC(=O)C=C1CC[C@@H]1C2=CC[C@]2(C)[C@@H]1CC[C@H]2C(=O)CN1CCN(c2cc(N3CCCC3)nc(N3CCCC3)n2)CC1`, the figures for the activity change, negative = inhibition in assay [1] and in assay [3] were 13.8% [at 38 µM] and -21.1% [at 38 µM], respectively. Further, the Potency in assay [2] was 12.6 µM (active); in assay [6], above 46 µM. For the same compound, in [4], the activity, negative = inhibition is 9.08% [at 38 µM]. Also, the Potency result in assay [11] and in assay [14] was “inactive” each time. For the same compound, the call in [8], in [9] and in [10] was inactive.

As to `Nc1ncnc2c1nc(Br)n2[C@@H]1O[C@H]2COP(=O)(O)O[C@@H]2[C@H]1O`, the activity change, negative = inhibition was -7.65% [at 38 µM] in assay [1] and 6.13% [at 38 µM] in assay [3]. The Potency entry in assay [2], in assay [15], in assay [11], in assay [17], in [7] and in [14] was “inactive” throughout. The activity, negative = inhibition in assay [4] was 4.8% [at 38 µM]. Besides, in assay [5], the Potency was 2.43 µM (active). Moreover, the call in assay [16], in [18], in assay [8], in assay [9] and in [10] was inactive.

On to `Nc1ncnc2c1ncn2[C@@H]1O[C@@H](C(=O)NC2CC2)[C@H](O)[C@@H]1O`, for which the activity change, negative = inhibition in assay [1] was -9.63% [at 38 µM]; in assay [3], -15.3% [at 38 µM]. For the same compound, the Potency result in [2], in assay [15], in [13], in [7] and in assay [14] was “inactive” throughout. Moreover, the activity, negative = inhibition in [4] is -7% [at 38 µM]. The Potency in assay [5] and in assay [6] was above 46 µM each time. For the same compound, the call in assay [16], in assay [18], in [8], in assay [9] and in assay [10] was inactive.

Take `CC1(C)CCC(NC(=O)[C@H](N)CCC(=O)O)CC1`: the activity change, negative = inhibition in assay [1] is 5.34% [at 38 µM]; in assay [3], 2.47% [at 38 µM]. The Potency entry in assay [2], in assay [11], in assay [17] and in [7] was “inactive” in each case. Besides, in assay [4], the activity, negative = inhibition was -7.41% [at 38 µM]. Further, the Potency in assay [5] and in assay [6] was above 46 µM throughout. Moreover, the outcome in [16], in assay [9] and in [10] was inactive.
